Active and inactive are the calls of the source. Unless noted, how the calls were made is not given here.
How the values were obtained:
[1] = test system: Wnt5a (protein binding on small-molecule microarray); test: small molecules binding Wnt5a protein – biophysical, small-molecule microarray, 635/667 nm fluorescence, primary screen (AID 1142); conditions: 635 nm fluorescence, higher = more signal;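 further: fluorescence read at 667 nm with signal to noise per printed feature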
[2] = ATP-based viability of Huh7 replicon cells – cell-based, CellTiter-Glo luminescence, basal, 48 h, cytotoxicity control for HCV replication inhibitor project, primary screen (AID 1143); conditions: Huh7 HCV replicon, CellTiter-Glo luminescence, 48 h, higher = more signal, called active from +8 up or from −8 down unless noted;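 further: Huh7 hepatoma cells carrying a hepatitis C replication reporter with no stimulus; test concentration not given here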
[3] = Pseudomonas biofilm growth suppression – PAO1 strain, BacTiter-Glo luminescence, LB-PBS, primary screen (AID 1144); conditions: P. aeruginosa PAO1 biofilm, 12 h, higher = more signal
[4] = basal CRE-LacZ reporter activity in PC12 – cell-based, unstimulated, primary screen (AID 1145); conditions: no forskolin, luminescence, 4.5 h; higher = more signal, called active from +8 up or from −8 down unless noted
[5] = forskolin-driven CRE-LacZ activity in PC12 – cell-based, CRE-LacZ reporter, forskolin-stimulated, primary screen (AID 1146); conditions: luminescence, 4.5 h; higher = more signal, called active from +8 up or from −8 down unless noted;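 further: PC12 cells with 6xCRE LacZ reporter stimulated by forskolin 10 µM; beta-galactosidase reporter signal reflecting CREB driven transcription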
[6] = biological target: Streptavidin (Streptomyces avidinii) (UniProt P22629); test: compounds binding control protein streptavidin – biophysical, small-molecule microarray, 635/667 nm fluorescence, artefact control for SMM compound annotation, primary screen (AID 1147); conditions: higher = more signal;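 further: signal reflects streptavidin binding to arrayed compounds as a control protein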
Sequence of Streptavidin (Streptomyces avidinii) (P22629 whole entry, looked up): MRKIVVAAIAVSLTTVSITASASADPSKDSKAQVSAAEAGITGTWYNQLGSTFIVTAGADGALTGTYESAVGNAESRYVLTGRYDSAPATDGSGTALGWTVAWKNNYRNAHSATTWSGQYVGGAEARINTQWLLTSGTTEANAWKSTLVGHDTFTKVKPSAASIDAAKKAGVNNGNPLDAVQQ

[7] = probe aInhba binding on compound microarray – biochemical, small-molecule microarray, 635/667 nm fluorescence, primary screen (AID 1148); conditions: higher = more signal; small-molecule microarray, probe aInhba, fluorescence unless noted;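 further: score merges 667nm spot fluorescence with signal-to-noise for antibody binding to printed compounds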
[8] = biological target: Torsin-1A (Homo sapiens) (UniProt O14656); test: TOR1A wild-type binding on microarray – cell lysate, small-molecule microarray, lysate, 635/667 nm, primary screen (AID 1149); conditions: COS7 hTOR1A-WT lysate, 635 nm fluorescence, higher = more signal
Sequence of Torsin-1A (Homo sapiens) (O14656 whole entry, looked up): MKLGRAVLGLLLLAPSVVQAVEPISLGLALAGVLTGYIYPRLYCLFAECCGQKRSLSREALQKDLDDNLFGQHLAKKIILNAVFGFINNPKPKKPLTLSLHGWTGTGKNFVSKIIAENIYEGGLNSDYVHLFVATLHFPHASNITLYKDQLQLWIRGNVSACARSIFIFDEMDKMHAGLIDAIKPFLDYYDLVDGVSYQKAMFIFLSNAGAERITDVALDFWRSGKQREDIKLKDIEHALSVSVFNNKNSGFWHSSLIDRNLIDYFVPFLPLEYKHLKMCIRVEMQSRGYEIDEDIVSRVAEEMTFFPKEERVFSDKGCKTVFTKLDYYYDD

[9] = biological target: Torsin-1A (Homo sapiens) (UniProt O14656); test: torsin A mutant lysate binding on microarrays – cell lysate, small-molecule microarray, COS7 lysate, 635/667 nm fluorescence, primary screen (AID 1150); conditions: COS7 hTOR1A mutant lysate, 635 nm fluorescence, higher = more signal;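 further: score pools 667 nm emission and signal to noise measuring lysate protein binding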
[10] = test system: Sonic hedgehog protein (Shh); test: Sonic hedgehog microarray binding compounds – biochemical, small-molecule microarray, 635/667 nm fluorescence, primary screen (AID 1151); conditions: 635 nm fluorescence, higher = more signal;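 further: Shh protein binding to compounds spotted on small-molecule microarray slides; score combines spot fluorescence intensity with signal-to-noise across triplicate slides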
[11] = optical density shifts of acrAB sulA E. coli – strain DRC41, OD650, 48 h, E. coli filamentation inducer project, primary screen (AID 1152); conditions: higher = more signal, called active from +8 up or from −8 down unless noted;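 further: E. coli MC1000 strain DRC41 lacking acrAB efflux pump and sulA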
[12] = probe aLefty1 binding on compound microarray – biochemical, small-molecule microarray, 635/667 nm fluorescence, primary screen (AID 1153); conditions: higher = more signal; small-molecule microarray, probe aLefty1, fluorescence unless noted;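 further: score merges spot fluorescence with signal-to-noise ratio from the scanned slide images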
[13] = plasmodial surface anion channel blockers, osmotic lysis – cell-based, P. falciparum Indochina, OD700, 1 h, primary screen (AID 1154); conditions: P. falciparum Indochina infected RBC osmotic lysis; higher = more signal, called active from +8 up or from −8 down unless noted
[14] = plasmodial surface anion channel blockers, osmotic lysis – cell-based, P. falciparum Indochina, OD700, 2 h, primary screen (AID 1155);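 further: lysis reports solute entry through the parasite surface anion channel PSAC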; conditions: P. falciparum Indochina infected erythrocytes; higher = more signal, called active from +8 up or from −8 down unless noted
[15] = changes in parasitized red cell lysis, either direction – P. falciparum Indochina, OD700, 3 h, PSAC antagonist project, primary screen (AID 1156); conditions: P. falciparum-infected erythrocytes, osmotic lysis; higher = more signal, called active from +8 up or from −8 down unless noted
[16] = plasmodial surface anion channel blockers, osmotic lysis – cell-based, P. falciparum Indochina, OD700, 18 h, primary screen (AID 1157); conditions: P. falciparum Indochina infected erythrocytes, osmotic lysis OD700, 18 h; higher = more signal, called active from +8 up or from −8 down unless noted
[17] = S6 kinase pathway phospho-S6 level changes – cell-based, A549, cytoblot, luminescence, serum-stimulated, primary screen (AID 1158); conditions: 5 h, higher = more signal;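 further: serum-stimulated A549 lung adenocarcinoma cells; signal is phosphorylated S6 detected by cytoblot immunostaining with HRP secondary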
[18] = biological target: NADPH oxidase 2 (Homo sapiens) (UniProt P04839); test: compounds shifting NOX2 Amplex Red fluorescence – cell-based, HEK293-NOX2, PMA-stimulated, NOX inhibitor project, primary screen (AID 1159); conditions: 45 min; higher = more signal, called active from +8 up or from −8 down unless noted; further: test concentration not given here
Sequence of NADPH oxidase 2 (Homo sapiens) (P04839 whole entry, looked up): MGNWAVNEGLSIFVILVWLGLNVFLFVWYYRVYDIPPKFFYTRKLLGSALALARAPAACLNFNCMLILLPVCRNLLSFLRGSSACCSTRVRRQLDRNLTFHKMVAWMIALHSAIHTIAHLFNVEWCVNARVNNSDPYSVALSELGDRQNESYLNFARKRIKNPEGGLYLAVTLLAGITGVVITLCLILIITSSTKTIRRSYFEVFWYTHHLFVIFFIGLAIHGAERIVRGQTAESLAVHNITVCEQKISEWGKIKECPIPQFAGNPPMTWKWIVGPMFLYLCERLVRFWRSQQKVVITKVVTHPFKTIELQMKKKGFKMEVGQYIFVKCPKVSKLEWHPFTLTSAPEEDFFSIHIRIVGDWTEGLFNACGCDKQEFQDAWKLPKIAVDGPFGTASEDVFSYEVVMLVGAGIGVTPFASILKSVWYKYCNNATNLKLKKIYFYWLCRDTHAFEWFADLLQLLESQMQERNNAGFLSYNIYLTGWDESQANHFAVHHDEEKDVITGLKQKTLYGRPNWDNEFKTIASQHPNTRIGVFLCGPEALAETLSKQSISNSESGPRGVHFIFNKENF

[19] = biological target: NADPH oxidase 4 (Homo sapiens) (UniProt Q9NPH5); test: compounds shifting NOX4 Amplex Red fluorescence – cell-based, HEK293-NOX4, tetracycline-induced, NOX inhibitor project, primary screen (AID 1160); conditions: HEK293-NOX4, Amplex Red H2O2 fluorescence, 45 min; higher = more signal, called active from +8 up or from −8 down unless noted
Sequence of NADPH oxidase 4 (Homo sapiens) (Q9NPH5 whole entry, looked up): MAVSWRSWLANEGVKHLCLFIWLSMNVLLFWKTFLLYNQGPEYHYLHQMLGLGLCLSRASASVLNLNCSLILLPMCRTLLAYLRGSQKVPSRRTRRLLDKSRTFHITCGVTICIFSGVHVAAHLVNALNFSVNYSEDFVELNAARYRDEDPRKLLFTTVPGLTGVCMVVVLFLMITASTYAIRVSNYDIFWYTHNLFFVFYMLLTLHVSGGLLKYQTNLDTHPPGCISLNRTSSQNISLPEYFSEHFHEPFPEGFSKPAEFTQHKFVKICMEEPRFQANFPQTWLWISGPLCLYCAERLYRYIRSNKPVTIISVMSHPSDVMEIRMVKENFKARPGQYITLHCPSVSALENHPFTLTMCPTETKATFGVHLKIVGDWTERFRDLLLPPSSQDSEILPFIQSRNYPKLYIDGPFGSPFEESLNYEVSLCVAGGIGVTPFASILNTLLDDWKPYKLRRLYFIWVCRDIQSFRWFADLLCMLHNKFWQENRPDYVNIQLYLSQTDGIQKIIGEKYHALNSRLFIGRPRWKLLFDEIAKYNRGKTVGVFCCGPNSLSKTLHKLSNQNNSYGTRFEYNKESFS

[20] = biological target: NADPH oxidase 5 (Homo sapiens) (UniProt Q96PH1); test: compounds shifting NOX5 Amplex Red fluorescence – cell-based, HEK293-NOX5, NOX inhibitor project, primary screen (AID 1161); conditions: HEK293-NOX5, ionomycin, 45 min, higher = more signal
Sequence of NADPH oxidase 5 (Homo sapiens) (Q96PH1 whole entry, looked up): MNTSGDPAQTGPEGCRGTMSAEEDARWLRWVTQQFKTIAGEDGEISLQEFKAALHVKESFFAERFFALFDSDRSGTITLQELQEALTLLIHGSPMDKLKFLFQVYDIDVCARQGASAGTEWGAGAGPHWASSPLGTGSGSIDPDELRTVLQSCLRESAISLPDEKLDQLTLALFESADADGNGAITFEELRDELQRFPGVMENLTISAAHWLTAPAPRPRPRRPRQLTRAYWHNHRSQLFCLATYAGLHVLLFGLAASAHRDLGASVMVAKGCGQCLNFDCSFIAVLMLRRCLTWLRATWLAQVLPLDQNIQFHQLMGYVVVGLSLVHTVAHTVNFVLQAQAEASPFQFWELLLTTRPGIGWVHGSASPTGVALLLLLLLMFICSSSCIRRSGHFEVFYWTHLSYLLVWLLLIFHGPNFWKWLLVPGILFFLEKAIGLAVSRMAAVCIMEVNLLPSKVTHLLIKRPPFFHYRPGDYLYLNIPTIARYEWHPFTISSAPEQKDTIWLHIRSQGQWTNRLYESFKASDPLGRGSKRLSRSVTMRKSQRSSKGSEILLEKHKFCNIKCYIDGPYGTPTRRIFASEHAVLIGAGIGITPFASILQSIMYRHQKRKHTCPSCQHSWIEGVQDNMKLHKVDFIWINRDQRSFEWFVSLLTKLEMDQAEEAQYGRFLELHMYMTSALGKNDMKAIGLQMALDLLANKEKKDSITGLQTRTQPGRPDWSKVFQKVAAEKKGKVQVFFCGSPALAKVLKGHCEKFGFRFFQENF

Row | Structure (SMILES) | composite z-score [1] | z-score [2] | z-score [3] | z-score [4] | z-score [5] | composite z-score [6] | composite z-score [7] | composite z-score [8] | composite z-score [9] | composite z-score [10] | z-score [11] | composite z-score [12] | z-score [13] | z-score [14] | z-score [15] | z-score [16] | z-score [17] | z-score [18] | z-score [19] | z-score [20]
1 | CCCC=C(CCC)[C@@H](NP(=O)(c1ccccc1)c1ccccc1)c1ccccc1 | -0.0444 | -0.411 (inactive) | 0.168 (inactive) | 0.201 (inactive) | 0.89 (inactive) | 0.821 | -0.168 | 0.364 | 0.368 | -0.0623 | -1.19 (inactive) | 0.547 | 4.03 (inactive) | 0.584 (inactive) | 0.689 (inactive) | 0.249 (inactive) | 1.02 | -1.7 (inactive) | -0.617 (inactive) | 0.842
2 | C[C@@H]1OC=C2[C@@H](O)[C@H]3O[C@H]3C(=O)[C@]23[C@H]1[C@H]1C2=C([C@@H](O)[C@H]4O[C@H]4C2=O)[C@@H]3O[C@@H]1C | -0.0894 | 0.612 (inactive) | 0.389 (inactive) | 1.01 (inactive) | 1.04 (inactive) | -0.0542 | -0.206 | 0.924 | 0.419 | 0.881 | -0.418 (inactive) | -0.27 | -0.531 (inactive) | 0.407 (inactive) | -0.655 (inactive) | 0.0502 (inactive) | 0.0176 | 1.2 (inactive) | 0.214 (inactive) | -0.31
3 | CCOC(=O)[C@H]1CC=C2C(=O)Oc3ccccc3[C@@H]21 | -0.652 | -1.22 (inactive) | -0.473 (inactive) | -0.228 (inactive) | 1.7 (inactive) | -0.521 | -0.0405 | -2.41 | -1.59 | -0.528 | -0.59 (inactive) | -0.106 | 1.27 (inactive) | 0.804 (inactive) | 0.458 (inactive) | 0.708 (inactive) | -0.395 | 0.00603 (inactive) | -0.285 (inactive) | -0.275
4 | CN1CCC(c2ccc(CO)cc2)=CC1C1CC1 (stereo not given) | -0.103 | -0.209 (inactive) | 0.656 (inactive) | 3.78 (inactive) | 0.54 (inactive) | -0.333 | -0.101 | 0.309 | 0.431 | 1.85 | -0.492 (inactive) | 0.103 | 0.899 (inactive) | 0.0137 (inactive) | -0.38 (inactive) | 0.0864 (inactive) | -1.04 | -0.477 (inactive) | -0.169 (inactive) | -0.0858
5 | COC(=O)[C@@]1(Cc2ccc(F)cc2)[C@H]2c3cc(C(=O)N(C)C)[nH]c3C[C@H]2CN1C(=O)c1ccccc1 | 0.163 | -0.108 [setting not given] (inactive) | 0.208 (inactive) | -0.754 [setting not given] (inactive) | -0.0669 [setting not given] (inactive) | 0.134 | 0.143 [setting not given] | 0.181 | 0.252 | -0.879 | -0.652 [setting not given] (inactive) | 0.0738 [setting not given] | 1.37 [setting not given] (inactive) | 0.0978 [setting not given] (inactive) | 0.219 [setting not given] (inactive) | 0.641 [setting not given] (inactive) | -0.393 | 0.33 [setting not given] (inactive) | 0.502 [setting not given] (inactive) | -0.936
6 | c1ccc(-c2cc3c(nc2-c2ccccc2)CCNC3)cc1 | -0.2 | -0.207 (inactive) | 0.346 (inactive) | 0.291 (inactive) | -0.815 (inactive) | 0.0291 | 0.0228 | 0.175 | -0.256 | -0.193 | -0.539 (inactive) | -0.101 | 1.39 (inactive) | 0.179 (inactive) | 0.484 (inactive) | 0.248 (inactive) | -0.597 | 1.18 (inactive) | 0.286 (inactive) | -0.433
7 | CCCc1cc2c(n1Cc1ccc(C)cc1)C(C)C1CN(C(=O)c3ccccc3)C(C)(C(=O)OC)C21 (stereo not given) | 0.667 | -2.69 (inactive) | 0.426 (inactive) | 1.53 (inactive) | 1.57 (inactive) | 1.23 | 0.643 | 0.55 | 1.06 | -0.2 | -0.692 (inactive) | 1.33 | 1.5 (inactive) | -0.732 (inactive) | 0.454 (inactive) | -1.81 (inactive) | 1.39 | -0.714 (inactive) | -0.757 (inactive) | -3.63
8 | C[C@H]1O[C@H]2C3=C(C(=O)[C@@H]4O[C@@H]4[C@@H]3O)[C@@H]1[C@@H]1[C@@H](C)OC=C3[C@@H](O)[C@H]4O[C@H]4C(=O)[C@]312 | -0.176 | -3.24 (inactive) | -1.61 (inactive) | 1.65 (inactive) | 1.76 (inactive) | -0.418 | -0.208 | 0.251 | -0.306 | 0.534 | -0.209 (inactive) | -0.321 | -0.49 (inactive) | -0.569 (inactive) | 0.276 (inactive) | -0.987 (inactive) | 1.5 | -0.203 (inactive) | -0.0614 (inactive) | 0.441

Reference: PubChem BioAssay
